Screening data (PubChem)
Cardio protect: cardioprotection against H2O2-induced cell death, primary screen, uHTS, H9c2 cells, ATPLite luminescence. H9c2 cardiomyocytes, H2O2 injury protection, 2 h. protection from H2O2 cell death, % at 20 µM. 360,000 tested, 0.63% active. AID 588492, 2011;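 active = compounds giving at least 50% protection of heart cells from peroxide-induced death in the single-dose screen, raw or plate-pattern-corrected value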;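 also: 0% = DMSO wells with peroxide and 100% = DMSO wells without peroxide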
TAG inh: inhibitors of triacylglycerol accumulation, primary screen, cell-based, uHTS, fluorescence, H9c2; 230,000 tested, 0.66% active; H9c2 cells, Nile Red lipid (TAG) fluorescence; cells loaded with 200 µM oleic acid; AID 651582, 2012; inhibition, % at 12.5 µM;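 active = pattern-corrected inhibition of lipid staining of at least 50% with the nuclear-stain viability signal not falling by more than 50%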;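 also: 0% = DMSO wells and 100% = triacsin C control wells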
Gli-Sufu block: Gli-Sufu pathway antagonists, primary screen, luciferase luminescence, Sufu-KO-LIGHT cells, uHTS; 340,000 tested, 0.74% active; AID 588413, 2011; inhibition, % at 5 µM; Sufu-KO-LIGHT fibroblasts, Gli luciferase reporter luminescence;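 active = inhibition above about 55%, limit read from the data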;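 also: 0% = DMSO-treated cells and 100% = wells with medium but no cells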
697 NFkB inh: inhibitors of PMA/ionomycin-induced NF-kB reporter, 697 cells, primary screen, B-cell NF-kB inhibitor project, cell-based, luminescence, uHTS. 697 B-cell NF-kB luciferase reporter, 16 h. inhibition, % at 4 µM. 330,000 tested, 0.33% active. AID 435022, 2010; in the data active = inhibition above about 35%
Jurkat NFkB inh: inhibitors of induced NF-kB luciferase reporter, primary screen, TCR NF-kB activation inhibitor project, cell-based, luminescence, uHTS; Jurkat, PMA/ionomycin-induced NF-kB luciferase reporter; inhibition, % at 4 µM; 330,000 tested, 0.53% active; AID 435003, 2010; in the data active = inhibition above about 50%
NR2F2 inh: NR2F2 transcriptional activity inhibitors, primary screen, cell-based, luciferase reporter, HEK293T, luminescence; 370,000 tested, 0.7% active; AID 686940, 2013; HEK293T NGFI-A luciferase reporter; inhibition, % at 8.6 µM;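 active = inhibition above a per-plate cutoff, mean inhibition of test wells between control levels plus 3 SD, cut at about 38% in these data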;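 also: cells cotransfected with COUP-TFII expression vector driving the NGFI-A reporter; 0% = median of COUP-TF2 test wells and 100% = reporter-only cells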
Target sequence (P24468 whole entry, looked up): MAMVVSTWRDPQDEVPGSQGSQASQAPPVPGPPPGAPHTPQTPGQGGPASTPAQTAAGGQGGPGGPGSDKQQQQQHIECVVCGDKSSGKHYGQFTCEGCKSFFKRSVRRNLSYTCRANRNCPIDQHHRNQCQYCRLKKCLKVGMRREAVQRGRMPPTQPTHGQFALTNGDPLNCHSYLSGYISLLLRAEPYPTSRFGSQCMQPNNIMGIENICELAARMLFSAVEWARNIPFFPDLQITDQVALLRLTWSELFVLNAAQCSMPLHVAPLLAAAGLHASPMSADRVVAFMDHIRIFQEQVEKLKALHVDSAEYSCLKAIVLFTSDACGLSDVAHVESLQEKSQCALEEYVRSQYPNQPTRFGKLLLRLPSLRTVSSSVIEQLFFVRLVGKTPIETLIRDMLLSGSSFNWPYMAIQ
Active calls of the source: *; nt = no result given. Only some compounds are listed: those with a hit (about 2.6% of all), similar ones and a draw of the others.

SMILES	Cardio protect	TAG inh	Gli-Sufu block	697 NFkB inh	Jurkat NFkB inh	NR2F2 inh
CCOc1cc(/C=N/Nc2cc(C)nc(-n3nc(C)cc3C)n2)ccc1O	-5	68*	21	-28	32	7
COC(=O)[C@]12C[C@H](CC(=O)NCc3ccc(C)o3)C(=O)N(Cc3cccc4ccccc34)C1=C[C@H](C(C)(C)C)O[C@@H]2C	nt	nt	nt	nt	nt	17
COc1cc(Br)c(/C=C/c2ccc3cccc(O)c3n2)cc1OC	19	nt	-2	2	-8	0
O=C(CCc1ccccc1)N[C@H]1[C@@H](OC(=O)c2cnccn2)CCC[C@]12C(=O)N(Cc1ccccc1)c1ccccc12	nt	nt	nt	nt	nt	-3
O=C(CCc1nc2ccccc2c(=O)[nH]1)OCC(=O)N1CCc2ccccc21	57*	5	-2	-25	-5	18
Cc1ccccc1Cn1cc(COC(=O)NCC(C)C)nn1	nt	nt	nt	nt	nt	2
COc1ccc(Cl)cc1C(=O)NCc1ccco1	-6	-10	1	-3	9	-28
COC(=O)[C@]12C[C@H](CC(=O)NCCCN3CCCC3=O)C(=O)N(Cc3ccc4c(c3)OCO4)C1=C[C@H](C(C)(C)C)O[C@@H]2C	nt	nt	nt	nt	nt	6
O=C(c1cc(-c2ccc(Cl)cc2)on1)N1CCOCC1	-11	nt	-76	-120	-125	-48
O=C(CSc1nnc(-c2cccnc2)n1Cc1ccco1)Nc1ccc(Cl)c(Cl)c1	nt	nt	nt	nt	nt	26
CCN(C[C@H]1[C@@H](c2ccc(C3=CCCC3)cc2)[C@H](CO)N1Cc1ccccn1)S(=O)(=O)c1ccccc1[N+](=O)[O-]	nt	nt	nt	nt	nt	-2
CC(C)C(=O)NC(=S)Nc1ccccc1N1CCN(C(=O)c2ccc(Cl)cc2)CC1	52*	3	8	5	1	-7
NC(=S)N/N=C/c1c(O)ccc2ccccc12	57*	-20	9	-18	13	6
O=C(CCc1nc2ccccc2c(=O)[nH]1)N1CCN(C/C=C/c2ccccc2)CC1	59*	9	25	4	-11	3
C=CC[C@@H](CC(=O)N[C@H](CO)Cc1ccccc1)C(=O)N[C@H](C)COC(=O)[C@@H](CC=C)CC(=O)OC(C)(C)C	5	-5	-18	7	2	-6
O=C(Nc1ccc(Cl)cc1)C1CCCN1S(=O)(=O)c1cccc2cccnc12 (stereo not drawn)	nt	nt	nt	nt	nt	16
FC(F)(F)c1nnc2ccc(N3CCCCCC3)nn12	0	nt	13	-8	-4	-16
O=C(COC(=O)c1ccc[n+]([O-])c1)Nc1c(Br)cc([N+](=O)[O-])cc1Br	nt	nt	nt	8	10	nt
C[C@H]1Cn2nncc2Cn2c3ccccc3c(=O)n21	nt	nt	nt	nt	nt	20
O=C(CN1CCCc2ccccc21)N/N=C/c1ccc(O)cc1O	52*	nt	-8	-58	-12	8
COC(=O)[C@H](CC(C)C)N(CCCc1cn(Cc2ccccc2)nn1)S(=O)(=O)c1ccccc1Br	nt	nt	nt	nt	nt	3
COC(=O)[C@]12C[C@H](CC(=O)N3CCN(C(=O)c4ccco4)CC3)C(=O)N(Cc3ccco3)C1=C[C@H](C(C)(C)C)O[C@@H]2C	nt	nt	nt	nt	nt	-1
CCOC(=O)C1CCN(c2cc3c(cc2NC(=O)c2ccccc2Br)n(C)c(=O)n3C)CC1	52*	nt	33	3	-18	-22
O=c1c2c(-c3ccccc3)csc2nc2c3ccccc3c(NCCN3CCOCC3)nn12	-37	100*	5	nt	nt	-2
CC(=O)c1c(C)n(-c2cccc(Cl)c2)c2ccc(O)cc12	62*	nt	3	-4	9	6
C(=N\NC1=Nc2cccc3cccc1c23)/c1ccccn1	1	51*	70*	nt	nt	-22
COc1cc(-c2nc(-c3ccc(NC(=O)c4ccc5c(c4)OCO5)cc3)no2)cc(OC)c1OC	-11	93*	5	-55	-32	-12
